# Measurements from PubChem BioAssay (NCATS).
# Results filed as inconclusive are left out. Entries that show only a call come without a potency. The source made the active and inactive calls. The call rests on the fitted dose curve; in most records, active means well fitted inhibition curve with a large enough effect; inconclusive means small, poorly fitted or top-dose-only effect; inactive means flat fitted curve, though single readings scatter.
# Target: Calcium and integrin-binding protein 1 (Homo sapiens) (UniProt Q99828)
# Assay: Primary qHTS for Identification of Calcium Integrin Binding Protein 1 (CIB1) Competitor (AID 1508620);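 further: GST tagged CIB1 binding a fluorescein labelled alphaIIb integrin peptide tracer; top concentration of the series differs between compounds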
# Settings: CIB1-GST / FITC-alphaIIb peptide fluorescence polarization; series mostly up to 114 µM
# Summary of the method: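 CIB1-GST (1 uM final) and compound incubated 15 min at room temperature before adding FITC-alphaIIb peptide tracer (100 nM final). Competition for binding read by fluorescence polarization (ex 480, em 540) after another 15 min at room temperature.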
# Sequence of Calcium and integrin-binding protein 1 (Homo sapiens) (Q99828 whole entry, looked up): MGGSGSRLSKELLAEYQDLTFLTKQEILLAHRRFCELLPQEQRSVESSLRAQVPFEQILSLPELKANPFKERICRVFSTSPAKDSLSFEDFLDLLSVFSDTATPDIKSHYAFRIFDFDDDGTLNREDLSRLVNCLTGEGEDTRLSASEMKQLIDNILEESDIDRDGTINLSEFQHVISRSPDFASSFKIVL
row,SMILES,Potency
1,CS(=O)(=O)N1CCC(NC(=O)c2[nH]ncc2NC(=O)c2c(Cl)cccc2Cl)CC1,inactive
2,Cc1cccc(Oc2cnc(=O)[nH]c2)c1,inactive
3,CS(=O)(=O)c1ccc(-c2nnc(/C=C/c3nnc(-c4ccc(C#N)cc4)o3)n2-c2ccccc2Cl)nc1,inactive
4,Cc1ccc(-c2ccc3c(ccc4sc5c(c43)NC[C@@H](C)NC5=O)n2)cn1,inactive
5,CCC(C(=O)O)c1ccc(N2Cc3ccccc3C2=O)cc1 (centres undefined),inactive
6,CC(C)c1cc(CNc2nc(Nc3cc(C4CC4)[nH]n3)cc(N3CCN(C)CC3)n2)on1,inactive
7,CC[C@H](NC(=O)[C@H](CS(=O)(=O)CC1CC1)N[C@@H](c1ccc(F)cc1)C(F)(F)F)C(=O)C(=O)NC1CC1,inactive
8,C[C@@H]1C(=O)O[C@H](C)[C@H]1CC(=O)[C@](C)(O)[C@H]1CC[C@@]2(O)C3=CC(=O)[C@@H]4C[C@@H](O)[C@@H](O)C[C@]4(C)C3CC[C@]12C (some centres undefined),inactive
9,Cc1ccc(Cc2c(C)nc3nc(SCC(=O)NCCN4CCNCC4)nn3c2C)cc1,inactive
10,CCN1CCN(Cc2ccc(Nc3ncc(F)c(-c4cc(F)c5nc(C)n(C(C)C)c5c4)n3)nc2)CC1,inactive
11,CCN1CCN(Cc2ccc(NC(=O)c3ccc(C)c(NC(=O)c4cncc(-c5cccs5)c4)c3)cc2C(F)(F)F)CC1,inactive
12,Cc1cc2c(F)c(Oc3ncnn4cc(OCC(C)O)c(C)c34)ccc2[nH]1 (centres undefined),inactive
13,COCCOc1cnc2ccn([C@H](C)c3nnc4c(F)cc(-c5cnn(C)c5)cn34)c(=O)c2c1,inactive
14,O=C(NCc1cccc(O)c1)Nc1nc(-c2ccncc2)cs1,inactive
